# Bioassay records from PubChem.
# FEN1 inh-1: qHTS Assay for the Inhibitors of Human Flap endonuclease 1 (FEN1) | AID 588795, 2011 | Recombinant FEN1 flap cleavage, fluorescence, 15 min | P39748 | actives 0.35% (n = 390,000) | Potency, µM (top dose mostly 114 µM), without a hit: top-dose activity change, negative = inhibition, actives largely listed as inhibitors; note: potency is the fitted concentration of half-maximal effect; % is set by controls: 0 for no effect and ±100 for the full control effect; nearly all actives have a fitted effect of over 65% in size
#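 With each library titrated from low to high concentration, compounds met 10 nM FEN1 for 15 min at room temperature before 50 nM substrate was added; readings at 0 and 15 min fed four-parameter Hill curve fits.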
# PI5P4Ka inh: qHTS for Inhibitors of phosphatidylinositol 5-phosphate 4-kinase (PI5P4K). PI5P4Kalpha enzyme, ADP-Glo luminescence, 60 min; hits give low values. actives 1.2% (n = 330,000). max response, %. AID 652105, 2013. Phosphatidylinositol 5-phosphate 4-kinase type-2 alpha (Homo sapiens), P48426; active = max response of -50% or lower; inconclusive = between -30% and -50%; inactive = -30% or higher; note: value at the top dose of about 77 µM; % is set by controls: 0 for no effect and ±100 for the full control effect
#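 Single end-point luminescence (ADP-Glo) quantified ADP from PI5P4Kalpha turnover; ATP 5 microM final, 1 h at RT, 0.1% CHAPS and 0.28 mM EGTA in HEPES pH 7.4.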
# Pol kappa inh-1: qHTS for Inhibitors of Polymerase Kappa; AID 588579, 2011; DNA polymerase kappa (Homo sapiens), Q9UBT6; Potency, µM (titrated, usually from 107 µM), inactives show at the top dose activity, negative = inhibition, usual class: inhibitors; actives 0.53% (n = 400,000); purified Pol kappa, fluorescent DNA synthesis assay, 10 min; note: potency is the fitted concentration of half-maximal effect; % is set by controls: 0 for no effect and ±100 for the full control effect
#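 Activity was followed as the change in fluorescence between reads at 0 and 10 min after starting the reaction with 50 nM substrate. Beforehand, 10 nM polymerase had been preincubated with compound for 15 min at room temperature.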
# Pol beta inh-1: qHTS Assay for Inhibitors of DNA Polymerase Beta. P06746. Pol beta primer extension/strand displacement, fluorescence kinetic. AID 485314, 2010. actives 1.3% (n = 340,000). Potency, µM (titrated, usually from 114 µM), inactives show at the highest dose activity change, negative = inhibition, most hits filed as inhibitors; note: potency is the fitted concentration of half-maximal effect; % is set by controls: 0 for no effect and ±100 for the full control effect
#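 10 nM enzyme + cpd, 15 min RT; start with substrate 50 nM final; read 0 min and after 10 min RT. Corrected, normalized data; 4-parameter Hill curve fit.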
# Pol eta inh-1: qHTS for Inhibitors of Polymerase Eta | recombinant Pol eta, fluorescent DNA replication assay | Potency, µM (titrated, usually from 114 µM), without a hit: top-dose activity change, negative = inhibition, actives largely listed as inhibitors | actives 1.2% (n = 390,000) | AID 588591, 2011; note: potency is the fitted concentration of half-maximal effect; % is set by controls: 0 for no effect and ±100 for the full control effect
#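 Pol eta at 10 nM preincubated with compounds 15 min at room temperature; reaction started with fluorescent substrate (50 nM final) and read kinetically at 0 and 10 min.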
# POLI inh: qHTS for Inhibitors of Polymerase Iota. Pol iota fluorescent replication assay, 10 min. Potency, µM (titrated, usually from 115 µM), for the others: at the top dose activity, negative = inhibition, most hits filed as inhibitors. actives 1% (n = 390,000). AID 588590, 2011; note: potency is the fitted concentration of half-maximal effect
# Target sequence (Q9UNA4 whole entry, looked up): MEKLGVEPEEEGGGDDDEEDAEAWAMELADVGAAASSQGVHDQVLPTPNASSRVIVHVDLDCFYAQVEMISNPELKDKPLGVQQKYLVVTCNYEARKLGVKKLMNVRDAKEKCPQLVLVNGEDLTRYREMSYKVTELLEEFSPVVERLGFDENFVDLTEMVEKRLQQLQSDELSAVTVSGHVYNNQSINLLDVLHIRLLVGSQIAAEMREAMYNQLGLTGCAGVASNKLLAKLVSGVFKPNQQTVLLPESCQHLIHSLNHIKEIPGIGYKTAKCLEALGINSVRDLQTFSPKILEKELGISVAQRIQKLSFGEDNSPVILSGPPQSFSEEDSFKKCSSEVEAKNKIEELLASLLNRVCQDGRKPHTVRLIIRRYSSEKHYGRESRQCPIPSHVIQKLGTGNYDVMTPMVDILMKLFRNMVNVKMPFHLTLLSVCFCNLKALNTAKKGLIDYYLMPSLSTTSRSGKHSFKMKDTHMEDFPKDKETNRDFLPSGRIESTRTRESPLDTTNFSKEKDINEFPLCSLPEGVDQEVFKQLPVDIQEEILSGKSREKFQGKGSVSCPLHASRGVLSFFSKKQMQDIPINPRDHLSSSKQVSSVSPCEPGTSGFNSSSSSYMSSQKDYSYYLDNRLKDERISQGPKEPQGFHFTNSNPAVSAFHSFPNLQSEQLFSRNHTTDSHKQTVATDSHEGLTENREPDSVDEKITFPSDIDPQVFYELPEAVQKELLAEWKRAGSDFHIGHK
#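 Pol iota at 10 nM preincubated 15 min with compounds at room temperature; reaction started with fluorescent substrate, 50 nM final. Fluorescence read kinetically at 0 and 10 min; buffer-only wells as negative control.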
# Pol beta inh-2: Inhibitors of DNA Polymerase Beta: Hit validation | actives 87% (n = 250) | Pol beta primer extension/strand displacement, fluorescence kinetic | Potency, µM, usual class: inhibitors | AID 540280, 2011 | shares compounds with Pol beta inh-1; calls by dose curve; note: potency is the fitted concentration of half-maximal effect
# Klenow inh: Inhibitors of DNA Polymerase Beta: Hit Validation in Klenow Fragment Assay; shares compounds with Pol beta inh-1; Klenow exo- polymerase counter-screen, fluorescent DNA substrate; activity change, negative = inhibition, % at 57.1 µM; 250 tested, under 10 active; AID 540300, 2011
# HIV RT inh: Inhibitors of DNA Polymerase Beta: Hit Validation in HIV-RT Assay; shares compounds with Pol beta inh-1; HIV-1 RT polymerase activity, counter-screen; activity % (negative = inhibition, positive = activation), % at 57.1 µM; 250 tested, under 10 active
# POLB inh gel: Inhibitors of DNA Polymerase Beta: Hit Validation in Radiolabeled Extension Assay; shares compounds with Pol beta inh-1; radiolabeled primer extension gel assay, phosphorimager; inhibition, % at 10 µM; actives 91% (n = 110);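 active = inhibition at 10 µM of 30% or more; inconclusive = no clear call, values can overlap the other calls; inactive = inhibition at 10 µM under 30%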
# PGK validate: qHTS for inhibitors of Phosphogylcerate Kinase: Hit Validation Screen; shares compounds with Pol kappa inh-1; AID 686980, 2013; Potency, µM (titrated, usually from 57.5 µM), for the others: top-dose activity change, negative = inhibition, actives largely listed as inhibitors; actives 79% (n = 500); TbPGK coupled GAPDH assay, Kinase-Glo luminescence; note: potency is the fitted concentration of half-maximal effect; % is set by controls: 0 for no effect and ±100 for the full control effect; nearly all actives have a fitted effect of over 65% in size
# POLI cherry-pick: qHTS for Inhibitors of Polymerase Iota: Confirmatory Assay for Cherry-picked Compounds. shares compounds with Pol kappa inh-1. Pol iota primer extension, TAMRA/BHQ fluorescence. Potency, µM, usual class: inhibitors. actives 77% (n = 1,500); note: potency is the fitted concentration of half-maximal effect
# Pol kappa inh-2: qHTS for Inhibitors of Polymerase Kappa: Confirmatory Assay for Cherry-picked Compounds | purified Pol-kappa, fluorescent strand-displacement substrate | Potency, µM, usual class: inhibitors | actives 76% (n = 920) | shares compounds with Pol eta inh-1; note: potency is the fitted concentration of half-maximal effect
# Pol eta inh-2: qHTS for Inhibitors of Polymerase Eta: Confirmatory Assay for Cherry-picked Compounds; shares compounds with Pol eta inh-1; Pol eta primer extension, TAMRA/BHQ fluorescence, 10 min; Potency, µM, actives largely listed as inhibitors; actives 64% (n = 2,600); AID 720502, 2013; note: potency is the fitted concentration of half-maximal effect
# FEN1 inh-2: qHTS Assay for the Inhibitors of FEN1: Confirmatory Assay for Cherry-picked Compounds; shares compounds with FEN1 inh-1; FEN1 flap cleavage, TAMRA/BHQ2 fluorogenic DNA substrate; Potency, µM, most hits filed as inhibitors; actives 79% (n = 880); note: potency is the fitted concentration of half-maximal effect; nearly all actives have a fitted effect of over 60% in size
# ADP-Glo interf: qHTS for Inhibitors of PI5P4K: ADP-Glo counter assay; shares compounds with PI5P4Ka inh; Potency, µM (titrated, usually from 76.9 µM), without a hit: top-dose activity change, negative = inhibition, usual class: inhibitors; 1,100 tested, under 10 active; ADP-Glo detection counter-screen, luciferase luminescence, no enzyme
# Numbers without * were called inactive; ? = inconclusive; · = no result given; [ ] = another dose, or the depositor's remark. An excerpt weighted towards active compounds, which were near 2.8% of everything screened. Unless noted, calls come from the whole dose curve; as a rule, active = well fitted curve in the direction sought with a large enough effect; inconclusive = small, poorly fitted or top-dose-only effect, or another doubt; inactive = no such curve, though single readings can be large; an effect the other way counts as inactive or inconclusive.
SMILES,FEN1 inh-1,PI5P4Ka inh,Pol kappa inh-1,Pol beta inh-1,Pol eta inh-1,POLI inh,Pol beta inh-2,Klenow inh,HIV RT inh,others
CCOC(=O)Cc1csc(NC(=O)Cc2cccs2)n1,-12.1%,-58.3*,?,14.1µM*,17.8µM*,?,?,-5.0,15.2,ADP-Glo interf=0.4%
CCOCc1nnc(NC(=O)c2cc(OC)c(OC)c(OC)c2)s1,-2.8%,1.7,-14.7%,-3.2%,-4.3%,107.2%,·,·,·,
O=C(NCc1ccccc1Cl)c1ccc2c(c1)ncn2-c1cccc(F)c1,-16.2%,·,-9.6%[60.1 µM],5.0%,2.1%,-20.9%,·,·,·,
Cc1cc(/C=C2\C(=N)N3N=C(c4ccco4)SC3=NC2=O)c(C)n1Cc1ccccc1,?,-61.8*,50.1µM*,10µM*,22.4µM*,20µM*,14.1*,-11.1,-13.4,Pol kappa inh-2=16.8*;Pol eta inh-2=42.6*;FEN1 inh-2=?
O=C(N/N=C/c1ccc([N+](=O)[O-])o1)c1cn(-c2ccccc2)nc1-c1ccc(Cl)cc1,-8.8%,-10.2,-7.3%,?,8.2%,-6.8%,·,·,·,
CCNC(=O)COC(=O)c1cc(-c2ccco2)nc2ccccc12,?,-78.4*,35.5µM*,12.6µM*,20µM*,8.91µM*,25.1*,-19.8,4.7,POLB inh gel=98.4*;POLI cherry-pick=33.6*;Pol eta inh-2=37.9*;ADP-Glo interf=3.5%
COc1ccccc1NC(=O)Cn1c(O)c(N=NC(=O)c2ccccc2O)c2ccccc21,?,-1.1,?,?,50.1µM*,?,·,·,·,POLI cherry-pick=?;Pol kappa inh-2=?
O=C1Nc2ccccc2C(=O)N2C[C@@H](O)C[C@H]12,12.9%,5.8,0.1%,27.6%,-8.5%,2.8%,·,·,·,
COC(=O)c1sc2nc(CN3CCN(c4cccc(C(F)(F)F)c4)CC3)[nH]c(=O)c2c1C,11.6%,-13.0,2.6%,0.6%[57.1 µM],-8.5%,77.8%,·,·,·,
O=C(Nc1cccc(S(=O)(=O)NC2=NCCC2)c1)c1cc(-c2ccco2)nc2ccccc12,?,-74.9*,31.6µM*,3.55µM*,10µM*,8.91µM*,4.47*,-39.4,6.1,POLI cherry-pick=33.6*;Pol eta inh-2=23.9*;FEN1 inh-2=75.7*;ADP-Glo interf=-4.1%
Cn1c(SCC(=O)Nc2ccc3nc(SCC(=O)N4CCCC4)sc3c2)nnc1-c1ccccc1,-24.3%,-63.9*,79.4µM*,7.08µM*,14.1µM*,?,12.6*,-7.7,19.4,POLI cherry-pick=75.2*;ADP-Glo interf=-6.9%
Cc1c(OCC(=O)NC(Cc2ccc(Cl)cc2)C(=O)O)ccc2c3c(c(=O)oc12)CCC3 (stereo unspecified),5.1%,2.3,15.4%,1.3%,-4.6%,-1.5%,·,·,·,
Cc1ccc(-c2noc(CNS(=O)(=O)c3ccccc3)n2)cc1,-0.4%,5.4,-1.2%,-1.9%,-17.0%,-11.4%,·,·,·,
COCCCNc1c2c3c(cccc3[nH]c1=O)C(=O)c1ccccc1-2,79.4µM*,-29.6,?,25.1µM*,?,?,·,·,·,POLI cherry-pick=?;Pol kappa inh-2=?;Pol eta inh-2=?;FEN1 inh-2=60.1*
Oc1ccc2ccc(Cl)cc2c1,-1.8%,6.4,-29.7%,·,-9.1%,-18.3%,·,·,·,
O=C(O)C1Nc2c(O)cc(Cl)c([N+](=O)[O-])c2C2C=CCC12 (stereo unspecified),?,-84.5*,1.78µM*,0.251µM*,1.26µM*,?,·,·,·,PGK validate=1.46µM*;POLI cherry-pick=15*;Pol eta inh-2=4.78*;FEN1 inh-2=23.9*
CC(=O)Nc1c(I)cc(I)c(C(=O)O)c1I,·,·,-3.2%[60.1 µM],·,·,·,·,·,·,
O=c1[nH]c2ccccc2c(O)c1-[n+]1ccccc1,-16.1%,-12.1,-6.0%,-5.4%,-9.9%,?,·,·,·,
CCc1ccc(-c2cc(C)no2)cc1S(=O)(=O)Nc1cc(OC)c(OC)c(OC)c1,13.1%,·,-8.7%,-29.4%,-16.4%,-12.5%,·,·,·,
CC(C)NC(=O)N1CCC2(CC1)CCN(C(=O)c1ccncc1)CC2,·,·,-3.1%[60.1 µM],·,·,·,·,·,·,
COc1ccc(CCn2c(O)cc3nn(-c4nc5ccccc5s4)c(=O)c-3c2C)cc1,?,-80.9*,22.4µM*,1.78µM*,50.1µM*,?,?,-31.8,35.7,POLB inh gel=96.6*;ADP-Glo interf=2.7%
